Rows were chosen to be rich in hits. Some 2% of all compounds tested hit in one or more screens of this group.
PolyA inh = polyadenylation inhibitors in yeast reporter cells, primary screen, luminescence, S. cerevisiae. S. cerevisiae SKY197-pL101 polyadenylation reporter, beta-gal luminescence; efflux-impaired pdr1/pdr3 knockout yeast; score 100 = 6 SD above DMSO. activity score, % at 12 µM. hit rate 0.02% among 300,000;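 active = lowest replicate activity score at least 50, where 100 means six control SD above control mean; inconclusive = lowest score under 50 but half or more replicates reach 50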;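 also: yeast exposed to compound for 9 h at 30 °C; higher score means more reporter readthrough which indicates perturbed polyadenylation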
Platelet DG rel = inhibitors of platelet dense granule secretion, primary screen, cell-based, MLPCN, human platelets. human platelet-rich plasma, SFLLRN dense granule ATP release, luminescence. inhibition, %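 (compounds screened at 7.5 µM in platelet-rich plasma)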. hit rate 0.22% among 300,000;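 active = mean replicate score, as percent of positive control, at or above 50; inconclusive = mean below 50 but at least one replicate at or above 50; inactive = mean and every replicate below 50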
SKKanGAS inh = S. pyogenes SKKanGAS growth inhibitors in kanamycin, primary screen, streptokinase expression inhibitor project, SKKanGAS strain, BacTiter-Glo luminescence. 6 h. hit rate 1.3% among 300,000. inhibition, % at 7.5 µM;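 active = mean replicate score, as percent of positive control median, at least 50; inconclusive = mean below 50 but one replicate at or above 50; inactive = mean and every replicate below 50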;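 also: strain carries kanamycin resistance gene driven by streptokinase promoter and grows in 40 µg/ml kanamycin; loss of luminescence reflects streptokinase promoter inhibition or plain growth inhibition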
Calb FLC = C. albicans growth inhibition with fluconazole, primary screen, CaCi-2 strain, Alamar Blue fluorescence. hit rate 0.57% among 300,000. growth inhibition, % (concentration not given with the values). C. albicans CaCi-2 (fluconazole-resistant clinical isolate) + fluconazole, 48 h. AID 1979, 2009;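 active = growth inhibition above about 58% in most replicates, limit read from the data, passing the limit was not always enough; inconclusive = exactly half the replicates above a set limit; inactive = most replicates below a set limit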;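 also: all wells also contain fluconazole at 8 µg/ml as a sub-toxic cotreatment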
CR mimetic SO = reduction of superoxide in aged yeast, primary screen, HTS; S. cerevisiae aged cells, superoxide DHE fluorescence; stronger effect = lower value; superoxide response (% of plate mean), % at 10 µM; hit rate 0.18% among 330,000;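 active = superoxide response under a set limit, about three screen SD below normal, cut at about 65% in these data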;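 also: yeast aged for seven days with compound at 30 °C before DHE staining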
CR mimetic CP = superoxide lowering in aged yeast cells, confirmation, cherry picked compounds; shares compounds with CR mimetic SO; S. cerevisiae aging, superoxide DHE fluorescence; stronger effect = lower value; superoxide response (% of plate), % at 10 µM; hit rate 1% among 850;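 active = superoxide signal below 65% of the plate average of sample wells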;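 also: cells aged with compound for 7 days at 30 degrees C before staining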
DHE fluor count = DHE quenching or ROS scavenging interference in aged yeast, artefact control for yeast caloric restriction mimetic project, S. cerevisiae BY4741, flow cytometry; shares compounds with CR mimetic SO; DHE fluorescence; stronger effect = lower value; fluorescence response, % at 10 µM; 850 tested, under 10 active;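 active = fluorescence response below 15%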;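 also: lower means stronger quenching of DHE signal or ROS scavenging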
Large screens that a line does not name were inactive (follow-up assays come after a bar, where shown).

O=c1c2c(n3nnnc3n1-c1ccccc1)-c1ccccc1CC21CCCC1	none
COc1ccc(NC(=O)c2ccc(CNc3c(N4CCCC4)c(=O)c3=O)cc2)cc1Cl	none
CC1(C)C(=O)CC[C@@]2(C)[C@H]1CC[C@@]1(C)CC3=C(CC[C@@H]12)[C@@]1(C)CCC(=O)C(C)(C)[C@@H]1CC3	CR mimetic SO 64 (no result: PolyA inh, Platelet DG rel, SKKanGAS inh, Calb FLC) | CR mimetic CP inactive | DHE fluor count inactive
N#Cc1ccccc1S(=O)(=O)N1CCN(C(=O)C2CCC2)CC1	none
CCC[C@@H](CN[C@@H](CNC)C(C)C)NCCCCc1ccccc1	none
Cc1ccc(-c2nnc(N3CCCCC3)c3ccccc23)cc1S(=O)(=O)N(C)C	none
Cc1ccc(C(=O)CCC(=O)Nc2cc(C)ccn2)cc1	none (no result: PolyA inh, Platelet DG rel, SKKanGAS inh, Calb FLC)
COc1ccc(-c2nn(-c3ccccc3)cc2/C=C2/SC(=S)N(CCC(=O)O)C2=O)c(C)c1	none
O=C(/C=C/c1ccccc1[N+](=O)[O-])NCc1ccccc1Cl	CR mimetic SO 64 | CR mimetic CP inactive | DHE fluor count inactive
CC1CCc2sc3c(c2C1)c(=O)n(CC(=O)O)c(=O)n3Cc1ccc(Cl)cc1 (stereo unspecified)	none
O=C(Cc1ccc(Cl)cc1)Nc1cc(S(=O)(=O)N2CCOCC2)ccc1N1CCCC1	none | CR mimetic CP inactive | DHE fluor count inactive
COc1ccc(/C=C/c2cccc[n+]2C)c(O)c1	none
O=C(COc1ccccc1Br)Nc1ccc2c(c1)OCCCO2	none
O=C(NNc1nc(=O)c2cccnc2s1)c1ccccc1O	CR mimetic SO 50 | CR mimetic CP inactive | DHE fluor count inactive
CCc1nc2ccc(C(=O)N3CCN(c4ccc([N+](=O)[O-])cc4)CC3)cc2nc1CC	none
O=C(O)C1(c2ccccc2)CCN(S(=O)(=O)c2ccc(F)c(F)c2)CC1	none
COc1ccc(COC(=O)c2sc3nc4n(c(=O)c3c2C)CCC4)cc1	none
CC1(C)CSC(=S)N1S(=O)(=O)c1ccccc1	CR mimetic SO 58 | CR mimetic CP inactive | DHE fluor count inactive
Cc1ccc(-n2cc(-c3ccccc3)c3c(NN4CCOCC4)ncnc32)cc1	CR mimetic SO 62 | CR mimetic CP inactive | DHE fluor count inactive
Oc1[nH]c2ccccc2c1N=Nc1cccc(Cl)c1	none
Cc1nn2c(nc(N3CCCCC3)c3ccccc32)c1C=O	none
O=c1c2ccccc2ncn1Cc1ccccc1	CR mimetic SO 57 | CR mimetic CP inactive | DHE fluor count inactive
CC(C)=NNC(=O)c1c(O)c2ccccc2[nH]c1=O	CR mimetic SO 62 | CR mimetic CP inactive | DHE fluor count inactive
Cc1ccc2c(CN(C)Cc3ccc(Cl)cc3)cc(=O)oc2c1	none
c1ccc(CNc2nc(-c3ccccc3)nc3ccccc23)cc1	none
Cc1nc(-c2ccccc2)sc1C1(C)CC(c2cccc(F)c2)=NO1 (stereo unspecified)	none
CCOC(=O)c1c(S(=O)(=O)NCC(=O)N2CCN(c3ccc(OC)cc3)CC2)c(C)n(C)c1C	none
COc1cc2c(cc1OC)-c1cc(Nc3ccc(C(=O)O)cc3)nc(=O)n1CC2	none
CN(C)CCCNC(=O)/C(=C/c1ccc(-c2ccc([N+](=O)[O-])cc2)o1)NC(=O)c1ccccc1	none
CCOc1cccc(/C=C/c2ccc3cccc(O)c3n2)c1OC	SKKanGAS inh 98, Calb FLC inconclusive, CR mimetic SO 42 | CR mimetic CP inactive | DHE fluor count inactive
Cc1ccc(C)c(NC(=O)c2ccccc2O)c1	none
COc1ccc(Br)c(C(=O)Nc2nc3ccccc3[nH]2)c1	none
Cc1cc2c(NCCc3ccccc3)ncnc2s1	none
COc1ccc(CC(=O)OCC(=O)Nc2cc(Cl)ccc2C)cc1	CR mimetic SO 63 (no result: PolyA inh, Platelet DG rel, SKKanGAS inh, Calb FLC) | CR mimetic CP inactive | DHE fluor count inactive
COc1ccc(CC(=O)Nc2cc(S(=O)(=O)N3CCOCC3)ccc2N2CCCC2)cc1OC	none (no result: PolyA inh, Platelet DG rel, SKKanGAS inh, Calb FLC) | CR mimetic CP inactive | DHE fluor count inactive
COC(=O)N=Nc1c(O)[nH]c2ccc(Br)cc12	none
O=C(Nc1nnc(-c2ccncc2)o1)c1ccccc1F	none
Cc1ccc(C(=O)Nc2cccc(C(F)(F)F)c2)cc1NC(=O)c1c[nH]c2cc(C(F)(F)F)ccc2c1=O	none (no result: PolyA inh, Platelet DG rel, SKKanGAS inh, Calb FLC)
COc1cccc(OC)c1C(=O)NC(=S)NCc1ccccc1	none
O=C(CNC(=O)c1ccccc1Br)N/N=C/c1ccccc1O	none
CCCn1c2ccccc2c2cc(C(=O)O)ccc21	none | CR mimetic CP inactive | DHE fluor count inactive
Cc1ccc(-c2nnc(Nc3ccc4c(c3)OCO4)c3ccccc23)cc1S(=O)(=O)NCCO	none | CR mimetic CP inactive | DHE fluor count inactive
CCn1c2ccccc2c2cc(/C(C)=N/O)ccc21	none | CR mimetic CP inactive | DHE fluor count inactive
COc1ccc(C(=O)NCCn2cc(SCC(=O)Nc3nnc(C)s3)c3ccccc32)cc1	none
CCC[C@@H](CN[C@@H](CNC)[C@H](C)CC)NCC1CCC(C(C)(C)C)CC1 (stereo partly specified)	none
Cc1ccc(-c2nnc(Nc3ccc4c(c3)OCO4)c3ccccc23)cc1S(=O)(=O)NC(C)C	none | CR mimetic CP inactive | DHE fluor count inactive
Cc1ccc(-n2c(C)cc(=O)cc2C)cc1[N+](=O)[O-]	none
Cc1cc(C)cc(C(=O)Nc2nc3ccccc3[nH]2)c1	SKKanGAS inh inconclusive
CC(=O)Oc1ccc(Nc2ccccc2)cc1	CR mimetic SO 50 | CR mimetic CP inactive | DHE fluor count inactive
Cn1c(/C=C/c2ccc(Cl)cc2)c([N+](=O)[O-])c(=O)n(C)c1=O	none (no result: Platelet DG rel)
CCn1cc(C(=O)NCc2ccccc2)c(=O)c2cc(F)c(N3CCN(C(=O)c4ccco4)CC3)cc21	none
CCn1c2ccccc2c2cc(N)ccc21	none | CR mimetic CP inactive | DHE fluor count inactive
Cc1ccc2c(c1)C=CC(C)(C)S2=O (stereo unspecified)	CR mimetic SO 64 | CR mimetic CP inactive | DHE fluor count inactive
Cc1ccc(-c2nnc(-c3cc(C)on3)o2)cc1	none
O=C(Nc1nnc(-c2ccc(Cl)cc2)o1)Nc1ccccc1Cl	none
CCC(CC)NCc1ccc2c(c1)c1ccccc1n2CC	none | CR mimetic CP inactive | DHE fluor count inactive
Cc1nc(C)c(C(=O)O)c(-c2ccsc2)c1C(=O)O	CR mimetic SO 61 | CR mimetic CP inactive | DHE fluor count inactive
O=C(NC(Cc1ccccc1)C(=O)O)/C(=C/c1ccccc1)NC(=O)c1ccccc1 (stereo unspecified)	CR mimetic SO 65 | CR mimetic CP inactive | DHE fluor count inactive
COc1ccc(Cl)cc1C(=O)NCc1cnn(C)c1C	CR mimetic SO 65 | CR mimetic CP inactive | DHE fluor count inactive
